Test results as given in PubChem BioAssay AID1259374 (The Scripps Research Institute Molecular Screening Center, 2018).
The campaign covered roughly 650,000 compounds. About 5,900 (0.91%) were called active. Many of the other results were omitted from the sample, so actives are more common in it than they were. Values without a mark were called inactive. Cut-off read from the data, not from the text of the source: active = inhibition above about 50%; inactive = the rest.

biological target: Microphthalmia-associated transcription factor (Homo sapiens) (UniProt O75030); experiment: MITF inhibitors, primary screen, biochemical, AlphaScreen, human (AID 1259374); conditions: AlphaScreen MITF homodimerization, bead proximity signal; at 2.6 µM; stronger effect = higher value;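 note: 0% = vehicle wells with protein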
Sequence (O75030 whole entry, looked up): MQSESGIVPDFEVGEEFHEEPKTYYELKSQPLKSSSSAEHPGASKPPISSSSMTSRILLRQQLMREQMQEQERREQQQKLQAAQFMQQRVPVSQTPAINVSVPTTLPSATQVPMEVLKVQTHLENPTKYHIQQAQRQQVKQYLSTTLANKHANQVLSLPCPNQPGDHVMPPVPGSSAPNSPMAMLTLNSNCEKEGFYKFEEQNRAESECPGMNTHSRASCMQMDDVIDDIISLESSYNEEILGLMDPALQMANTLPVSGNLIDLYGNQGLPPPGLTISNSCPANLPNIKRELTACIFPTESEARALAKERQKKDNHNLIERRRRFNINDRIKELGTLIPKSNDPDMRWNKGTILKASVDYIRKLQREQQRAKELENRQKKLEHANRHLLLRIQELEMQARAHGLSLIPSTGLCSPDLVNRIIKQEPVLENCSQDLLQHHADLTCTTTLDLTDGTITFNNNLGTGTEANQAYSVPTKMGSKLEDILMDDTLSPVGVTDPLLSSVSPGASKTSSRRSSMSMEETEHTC

Compound	inhibition
Cc1ccc2c(c1)-c1onc(C(=O)Nc3ccc(Cl)cn3)c1CO2	12.1%
O=C1Nc2cc(C(=O)O)ccc2S/C1=C/c1ccccc1Cl	2.94%
COc1ccccc1/C=C/CN1CCN(C)CC1	44.2%
CC(C)c1ccc(C2/C(=C(/O)c3ccccc3)C(=O)C(=O)N2CCN(C)C)cc1 (configuration not stated)	57.4% (active)
COc1ccc(CN2CCC3(CC2)c2ccccc2[C@@H](NC(=O)CSC)[C@@H]3OC)cc1	5.12%
COc1cc(CN2CCN(Cc3ccco3)CC2)c([N+](=O)[O-])cc1OC	84.4% (active)
CCOC(=O)c1cc2cccnc2nc1C	12.4%
Cc1nc2c(ccc3nc(NC(=O)c4ccc([N+](=O)[O-])o4)sc32)s1	-9.59%
CCOC(=O)c1cccc(NC(=O)COc2ccccc2Br)c1	8.75%
CCC1CCc2c(sc3nc(SCC(=O)Nc4ccc(Br)cc4)n(-c4ccccc4)c(=O)c23)C1 (configuration not stated)	10.8%
Cc1[nH]c(=O)[nH]c(=O)c1S(=O)(=O)N1CCC(Cc2ccccc2)CC1	-4.65%
Cc1ccc(-c2nc(C#N)c(NCCCn3ccnc3)o2)cc1	-5.46%
Cc1ccc(C2=NN3C(=N)/C(=C/c4ccco4)C(=O)N=C3S2)cc1	-3.9%
COc1cccc(CN2CCN(C(=O)c3ccccc3F)CC2)c1	56.7% (active)
O=C(c1ccccc1F)N1CCN(c2ccc(-c3cccnc3)nn2)CC1	4.6%
COc1ccc(/C(C)=N/N)cc1CN1CCCCC1	-0.23%
CCOC(=O)C1CCN(Cc2ccccc2F)CC1	26.1%
CC(CC(=O)N(CC(N)=O)C(C)C)c1ccccc1 (configuration not stated)	-5.95%
C=CCN(CC=C)CCCOc1ccc([N+](=O)[O-])c(C)c1	22.8%
O=S(=O)(c1ccc(-c2csc(N3N=C(c4cccs4)CC3c3ccc(F)cc3)n2)cc1)N1CCCCC1 (configuration not stated)	12%
COc1ccc(CN2CCN(CCCc3ccccc3)C(CCO)C2)cc1O (configuration not stated)	7.3%
CNc1ccccc1C(=O)OCc1ccc([N+](=O)[O-])cc1Cl	12.5%
CNC(=O)c1cc(F)ccc1Nc1cc(Nc2ccc(NC(C)=O)cn2)ncc1C(F)(F)F	1.21%

Compound	inhibition
CCNc1cc(NCCO)c2noc3c2c1C(=O)c1ccccc1-3	27.5%
CCN(CC)CCNC(=O)c1sc2ncn(Cc3ccccc3F)c(=O)c2c1C	-7.31%
O=C(NNC(=O)c1ccccn1)NC12CC3CC(CC(C3)C1)C2	5.98%
CCc1ccc(NC(=O)Nc2ccccc2)cc1	7.42%
CCCn1c(SCC(=O)NC2CCCCC2C)nnc1-c1cccnc1 (configuration not stated)	0.55%
C=CCN=Cc1c(C)[nH]n(-c2ccc([N+](=O)[O-])cc2)c1=O	0.33%
COc1ccc(NC(=O)CN2CCN(S(=O)(=O)c3cc(Cl)ccc3OC)CC2)c(OC)c1	6.53%
CCOC(=O)N1CCN(c2cc(NCCO)c3c4c(onc24)-c2ccccc2C3=O)CC1	15.8%
O=C1OC(c2ccccc2Cl)=N/C1=C\c1ccccc1[N+](=O)[O-]	-1.22%
Cc1cc(NC(=O)c2ccc(N(C)C)cc2)no1	7.76%
Cn1c(=O)c2c(nc(N3CCCCC3)n2CCNC2=NCCCCC2)n(C)c1=O	0.31%
c1ccc(-c2ccccc2OCCNCCN2CCOCC2)cc1	58.3% (active)
CCN(CC)CCN(CC)Cc1c(F)cccc1F	6.2%
COc1cccc(CN2CCN(CCOCCO)CC2)c1OC	-6.67%
COc1cc(CN2CCN(C(=O)C(c3ccccc3)c3ccccc3)CC2)cc(OC)c1OC	53.1% (active)
COc1ccc(OCCCC(=O)Nc2ccccc2)cc1	14.3%
COc1ccc(/C=C/c2cc[n+](C)cc2)c(OC)c1	-10.4%
CCN1C(=O)/C(=C\c2ccc(O)cc2)C(=O)NC1=S	3.62%
CCCCOC(=O)c1ccc(NC(=O)C2C3C=CC(O3)C2C(=O)O)cc1 (configuration not stated)	-9.29%
COc1ccc(-c2cnnc(NCc3ccc(Cl)cc3)n2)cc1	-5.57%
O=C(Oc1cccc(OC(=O)c2ccccc2)c1)c1ccccc1	-0.91%
COc1cc(CN2CCN(Cc3ccc(Cl)cc3)CC2)c([N+](=O)[O-])cc1OC	65.5% (active)
Cc1cc(C(F)(F)F)nn1CC(=O)Nc1ccc(I)c(Cl)c1	6.94%

Compound	inhibition
CCOc1ccc(CN2CCN(C(=O)c3cccc(Cl)c3)CC2)cc1	58.5% (active)
COC(=O)C1=C(O)/C(=C\c2cccc(O)c2)N=C1C	58% (active)
c1ccc(Oc2cccc(OCCCCn3cncn3)c2)cc1	73.8% (active)
Cc1cc(OCCCN2CCN(Cc3ccccc3)CC2)ccc1[N+](=O)[O-]	69.8% (active)
Cc1ccccc1CC1(C2CCN(C(=O)C(C)C)CC2)NC(=O)N(CCCN(C)C)C1=O (configuration not stated)	4.98%
COc1cc(Nc2nc(-c3ccc(OC)c(OC)c3)nc3ccccc23)cc(OC)c1	-23%
CCN(CC)C(=O)C1CCCN(c2cccc(C(=O)NCCOc3ccccc3)c2)C1 (configuration not stated)	17.9%
Cc1ccc(C(C)C)c(OCc2n[nH]c(=S)n2C)c1	2.35%
Cc1nc2sccn2c1CN1CCC(C2(Cc3ccccc3)NC(=O)NC2=O)CC1 (configuration not stated)	-18.4%
COc1ccc(C2CC(C(F)(F)F)n3nc(C(=O)Nc4cccc(C)c4)cc3N2)cc1OC (configuration not stated)	-3.27%
COc1ccc(CN2CCN(Cc3cccc(Br)c3)CC2)c(OC)c1	72.2% (active)
CCN(Cc1ccccc1)Cc1ccc([N+](=O)[O-])cc1	60% (active)
N#C/C(=C/c1ccc(-c2ccc3c(c2)C(=O)NC3=O)o1)C(=O)O	54.7% (active)
CCCNC(=O)N1CCCC(N2CCN(Cc3ccc4c(c3)OCO4)CC2)C1 (configuration not stated)	12.8%
CCN1CCN(CC(=O)N/N=C/c2cccc(Cl)c2)CC1	57.4% (active)
O=C(NCC(c1cccnc1)N1CCOCC1)c1ccc(F)cc1 (configuration not stated)	-7.05%
Cc1ccc(C23CC4CC(CC(C(=O)NCC(=O)NN)(C4)C2)C3)cc1	-4.06%
CCOC(=O)C(CCOc1cccc(CC)c1)C(=O)OCC	-23.7%
COc1cc(C(=O)Nc2cnc(NC(=O)c3ccccc3)cc2C)cc(OC)c1OC	12.9%
CSc1ccccc1NC(=O)c1cc2nc(-c3ccc(Br)cc3)cc(C(F)(F)F)n2n1	-5.34%
COC(=O)CSCC(=O)Nc1cc(C(F)(F)F)ccc1Cl	3.79%
